ChEMBL document CHEMBL4513149, “CO-ADD screening of MMV (CH) - MMV compounds” (2021)
Potency and affinity values are given separately.

Tests used:
Staphylococcus aureus = settings: Concentration 20 uM; ASSAY_TEST Inhibition of Bacterial Growth; detection method Absorption (OD600); MEDIA CAMHB; plate type 384well; NBS; CORNING #3640; time 18 hr
Escherichia coli = settings: Concentration 20 uM; ASSAY_TEST Inhibition of Bacterial Growth; detection method Absorption (OD600); MEDIA CAMHB; plate type 384well; NBS; CORNING #3640; time 18 hr

Row | SMILES | Inhibition (Staphylococcus aureus) [%] | Inhibition (Escherichia coli) [%]
1 | CN(C)c1cc(NC(=O)Nc2ccccc2)c2ccccc2n1 | 12.79 | 6.08
2 | Cc1cc(Nc2ccncc2)n2nc(C)c(-c3ccccc3Cl)c2n1 | 12.68 | 7.54
3 | O=C(Nc1ccc(F)c(-c2nc3cc(-c4ccccc4)cnc3[nH]2)c1)N1CCCC1 | 13.16 | -0.3
4 | Cc1ccc(Oc2ccc(NC(=O)CNc3ccccc3N3CCCC3=O)cc2)cc1 | 5.88 | 6.72
5 | C[C@H](C(N)=O)N1CCCC[C@H]1c1ccc(OCc2cccc(F)c2)cc1 | 21.57 | 11.68
6 | Cl.NCCCC(N)(C(=O)O)C(F)F.O (configuration not stated) [EFLORNITHINE HYDROCHLORIDE] | 10.2 | -2.06
7 | CNC(=O)C1Cc2c([nH]c3cc(Cl)ccc23)C2(CCN(CCc3ccccc3)CC2)N1 (configuration not stated) | 24.47 | 9.53
8 | Cc1cc(Cl)ccc1NC(=O)CCc1ccc(S(=O)(=O)NCC(C)C)cc1 | 6.84 | 9.61
9 | Cl.c1ccc(Oc2ccc(-c3cc(N4CCNCC4)[nH]n3)cc2)cc1 | 14.57 | 9.1
10 | O=C(c1ccc(NCCO)cc1)C1C[C@H]1c1ccc(Cl)cc1 (some centres not stated) | 8.07 | -0.72
11 | CC(C)(C)OC(=O)N1CCN(c2nccc(-c3ccc(-c4ccc(Cl)cc4)s3)n2)CC1 | 15.85 | 9.45
12 | COc1ccc(CN2CCOc3ccc(C(C)(O)CN(C)C)cc3C2)cc1C (configuration not stated) | 19.53 | 9.29
13 | O=C(CN1CCOCC1)Nc1ccc2ncnc(Nc3ccc(OCc4cccc(F)c4)c(Cl)c3)c2c1 | 14.97 | 4.06
14 | CC(C(=O)Nc1ccc2oc(-c3ccncc3)nc2c1)c1ccccc1 (configuration not stated) | 33.61 | 6.76
15 | Clc1ccc(-n2cc(COc3ccnc4ccccc34)nn2)cc1 | 21.12 | 8.78
16 | CNC(=O)CNc1nc(-c2ccccn2)nc2scc(-c3ccccc3)c12 | 11.27 | 6.67
17 | FC(F)(F)c1cc(NCCc2ccccc2)nc(-c2ccccn2)n1 | -9.89 | -6.09
18 | O=C(NCCc1ccccc1)c1cc(-c2cccnc2)cnc1NCC1CC1 | 6.31 | 1.84

Row | SMILES | Inhibition (Staphylococcus aureus) [%] | Inhibition (Escherichia coli) [%]
19 | CCCS(=O)(=O)N1CCC(CO)(Cc2ccccc2C(F)(F)F)CC1 | 8.25 | -1.16
20 | CCc1nc2ccccc2n1CC(O)COc1cc(C)ccc1Cl (configuration not stated) | 11.53 | 4.16
21 | Cc1ccc(-c2nc(CN(Cc3ccccn3)C(C)C)cs2)o1 | 63.05 | 8.22
22 | COc1ccc(OC(C)C(=O)Nc2ccc(Cl)cc2C)cc1 (configuration not stated) | 11.95 | 5.14
23 | CCC(Sc1nc2ccccc2o1)C(=O)Nc1nccs1 (configuration not stated) | 18.2 | 11.9
24 | c1cc(C2=NCCN2)cc(-c2cc(-c3ccc(C4=NCCN4)cc3)no2)c1 | 5.99 | 8.18
25 | COC(=O)c1c(NC(=O)c2c(F)c(F)c(F)c(F)c2F)sc2c1CCCCC2 | 13.36 | 6.57
26 | N#Cc1ccc(-c2cnc(N)c(-c3ccc(C(N)=O)cc3)n2)cc1 | 16.7 | 7.7
27 | COc1ccc(S(=O)(=O)Nc2ccc(CN3CCN(C(=O)c4cccc(C#N)c4)CC3)cc2)cc1 | 1.42 | -0.19
28 | OCCc1ccc(Nc2nccc(-c3nnc4ccccn34)n2)cc1 | 21.71 | 6.52
29 | COCC(C)NC(=O)CSc1ncnc2sc(-c3ccccc3)cc12 (configuration not stated) | 19.45 | 9.3
30 | COc1cccc(OCC(=O)c2ccc(Br)cc2)c1 | -13.25 | -7.45
31 | Cc1cc(C)n(-c2ccc(NC(=O)C3CCN(Cc4cnc(C)s4)CC3)cc2)n1 | 16.08 | 3.68
32 | CC(C)(C)c1cnc(NC(=O)c2ccccc2O)s1 | 23.8 | 4.86
33 | COc1cccc(OC)c1C(=O)Nc1ccc(Cl)c(-c2nc3ccccc3s2)c1 | 3.55 | -2.89
34 | CCc1ccc(S(=O)(=O)Nc2cc(CN3CCN(CCC(C)C)CC3)ccc2C)cc1 | 21.02 | 13.04
35 | CCCn1c(CNc2ccccc2O)nc2ccccc21 | 17.07 | 4.85
36 | CS(=O)(=O)c1cccc(-c2cnc3[nH]cc(-c4ccc(CCC(=O)O)cc4)c3c2)c1 | 21.11 | 7.22
